Results: PubChem BioAssay AID2535 (National Center for Advancing Translational Sciences (NCATS), 2010)

biological target: Pyruvate kinase PKLR (Homo sapiens) (UniProt P30613); test: Secondary Concentration-Response Assay for Activators of Human Liver Pyruvate Kinase: for Probe SAR; conditions: purified hPK-L, ATP production, Kinase-Glo luminescence; series mostly up to 58.3 µM; activity change, positive = activation: at the top concentration;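 further: 0% = uninhibited enzyme wells on each plate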
Excerpt: NIH Chemical Genomics Center [NCGC]
Matthew G. Vander Heiden, M.D., Ph.D. [Harvard Medical School, 77 Avenue Louis Pasteur, Boston, MA 02115]
Human pyruvate kinase liver (hPK-L) enzyme was supplied as a highly purified (>95% pure) preparation from Harvard Medical School and assayed for its ability to generate ATP from ADP using phosphoenolpyruvate (PEP) as a substrate. ATP generation was detected in a coupled reaction by luciferase-mediated luminescence, an ATP-dependent process. Pyruvate kinase substrates, PEP and ADP, were present in the assay at Km and approximately 10-fold below Km respectively. The enzyme was assayed at an intermediate level of activity to screen for both inhibitors and activators.
NCGC Assay Protocol Summary for L-isoform:
Three uL of substrate mix (at r.t.) in assay buffer (50 mM Imidazole pH7.2, 50 mM KCl, 7 mM MgCl2, 0.01% Tween 20, 0.05% BSA) was dispensed into white solid bottom 1,536 well microtiter plates so that the final concentrations of substrates in the assay were 0.1 mM ADP and 0.5 mM PEP. 23 nL of compound were delivered by a pin tool and 1 uL of enzyme mix (final concentration of 0.1 nM) in assay buffer (4 degree Celsius) was added. Plates were incubated at room temperature for 1 hour. Two uL of detection mix (Kinase-Glo, Promega; at 4 degree Celsius protected from light) was added and luminescence read by a ViewLux (Perkin Elmer) at 1 second exposure/plate. Data were normalized to the uninhibited (row 31). Additionally, a no enzyme and 5-fold enzyme control was dispensed in row 32, split equally between the two conditions.

Chain of Pyruvate kinase PKLR (Homo sapiens) (P30613 whole entry, looked up): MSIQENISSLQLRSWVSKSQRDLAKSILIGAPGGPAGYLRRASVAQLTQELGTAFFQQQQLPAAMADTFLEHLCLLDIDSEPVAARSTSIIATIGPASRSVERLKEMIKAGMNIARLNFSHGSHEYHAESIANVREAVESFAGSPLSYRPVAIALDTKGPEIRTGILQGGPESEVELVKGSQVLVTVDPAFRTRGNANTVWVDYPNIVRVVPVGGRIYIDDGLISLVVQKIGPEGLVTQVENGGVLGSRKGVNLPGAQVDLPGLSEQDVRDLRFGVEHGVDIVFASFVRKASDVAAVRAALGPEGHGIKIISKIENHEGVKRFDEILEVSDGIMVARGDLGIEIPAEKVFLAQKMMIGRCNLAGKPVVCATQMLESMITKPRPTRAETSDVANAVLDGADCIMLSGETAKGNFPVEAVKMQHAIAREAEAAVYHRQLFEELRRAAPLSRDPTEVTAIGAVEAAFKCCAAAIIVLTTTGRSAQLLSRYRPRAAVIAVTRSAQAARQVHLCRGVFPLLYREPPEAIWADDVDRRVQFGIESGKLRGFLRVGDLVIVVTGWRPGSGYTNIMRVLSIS

Activity change, positive = activation, inactive:
Cc1ccc(NS(=O)(=O)c2cc3c(cc2-c2ccsc2)NC(=O)CO3)cc1C 13.4%, O=C1c2ccccc2C(=O)N1C1CCCCC1 2.06%, CCCCN1C(=O)c2ccccc2C1=O 0.342%, O=C1c2ccccc2C(=O)N1c1cncc2ccccc12 4.55%, O=C1c2ccccc2C(=O)N1c1cc(=O)c2ccccc2[nH]1 3.65%, O=C1c2ccccc2C(=O)N1Cc1cccnc1 7.89%, Cc1ccc2nc(-c3ccc(C)o3)c(Nc3ccc4c(c3)OCO4)n2c1 -4.02%, Cc1ccc(Nc2c(-c3ccc(C)s3)nc3cccc(C)n23)cc1 6.05%, Cc1ccc(NS(=O)(=O)c2ccc3c(c2)CCC(C)(C)O3)cc1C 7.91%, Cc1ccc(Nc2c(-c3ccsc3)nc3cccc(C)n23)cc1 -2.82%, Cc1ccc(NS(=O)(=O)c2ccc3c(c2)CCO3)cc1C -21.2%, CCNc1cccc(S(=O)(=O)N2CCN(S(=O)(=O)c3ccc4c(c3)OCCO4)CC2)c1 21.8%, O=C1CCc2cc(S(=O)(=O)Nc3ccncc3)ccc2N1 0.409%, Cc1ccc(NS(=O)(=O)c2cc3c(cc2/C=C/c2ccccc2)NC(=O)CO3)cc1C -0.901%, COc1cc(N2C(=O)c3ccccc3C2=O)c2ncccc2c1 4.29%, Cc1ccc(NS(=O)(=O)c2cc3c(cc2C)OCC(=O)N3)cc1C 12%, O=C1CCc2cc(S(=O)(=O)Nc3ccc4ccccc4c3)ccc2N1 6.53%, O=C1c2ccccc2C(=O)N1c1cccc2cnccc12 -1.65%, COc1ccc(S(=O)(=O)Nc2ccc(C)c(C)c2)cc1 9.75%, O=C1CCc2cc(S(=O)(=O)Nc3cccc4ccccc34)ccc2N1 0.398%, Cc1ccc(N[S+](=O)([O-])c2cc3c(cc2CCc2ccccc2)NC(=O)CO3)cc1C 1.58%, Cc1ccc(NS(=O)(=O)c2ccc3c(c2)N(C)CCO3)cc1C 8.48%, Cc1ccc(NS(=O)(=O)c2cc3c(cc2-c2cn[nH]c2)NC(=O)CO3)cc1C -3.69%, Cc1ccccc1NS(=O)(=O)c1ccc2c(c1)CCC(=O)N2 6.63%, O=C1c2ccccc2C(=O)N1c1cccc2cccnc12 3.16%, O=C1CCc2cc(S(=O)(=O)Nc3ccccc3-c3ccccc3)ccc2N1 2.85%, Cc1ccc(NS(=O)(=O)c2cc3c(cc2Cl)CCC(=O)N3)cc1Cl 14.3%, Cc1ccc(Nc2c(-c3ccsc3)nc3c(C)cccn23)cc1 -4.16%, Cc1cccc(NS(=O)(=O)c2ccc3c(c2)CCC(=O)N3)c1 5.35%, CSc1cc2c(s1)c1cnn(Cc3cccc(N)c3)c(=O)c1n2C 15.7%, Cc1ccc(NS(=O)(=O)c2cc3c(cc2F)NC(=O)CC3)cc1Cl 13.8%, Cc1ccc(-c2nc3cccc(C)n3c2Nc2ccc(F)cc2)o1 4.76%, O=C1CCc2cc(S(=O)(=O)Nc3ccc4c(c3)CCC4)ccc2N1 17.1%, CN(C)c1cccc(S(=O)(=O)N2CCN(S(=O)(=O)c3ccc4c(c3)OCCO4)CC2)c1 13.5%, COc1cc(F)c(S(=O)(=O)N2CCCN(S(=O)(=O)c3cccc(N)c3)CC2)c(F)c1 22.6%, Cc1ccc(NS(=O)(=O)c2ccc(N3CCCC3=O)cc2)cc1C 12.3%, Cc1ccc(Cl)cc1NS(=O)(=O)c1cc2c(cc1F)NC(=O)CC2 -12.6%, O=C1CCc2cc(S(=O)(=O)Nc3ccc(F)c(Cl)c3)ccc2N1 4.41%, Cc1ccc(NS(=O)(=O)c2cc3c(cc2-c2ccco2)NC(=O)CO3)cc1C 5.64%, O=S1(=O)N=C(Oc2ccc(Cl)cc2)c2ccccc21 -6.67%
